Measurements: PubChem BioAssay (EPA / NIEHS)
Activity calls are given as the source filed them. How the source made its calls: active means hit-call score of the fitted dose curve at least 0.9, where 1 is the maximum; inactive means score below 0.9.

Test: ATG_VDRE_CIS: Attagene CIS-FACTORIAL HepG2 Assay for human Vitamin D Receptor Element (VDRE) (AID 2282968)
Details: HepG2 VDRE cis-reporter transcription, actives raise or lower the signal
Method: ATG_CIS is a cell-based, multiplexed-readout assay that uses HepG2, a human liver cell line, with measurements taken at 24 hours after chemical dosing in a 24-well plate.ATG_VDRE_CIS is one of 52 assay component(s) measured or calculated from the ATG_CIS assay. It is designed to make measurements of mRNA induction, a form of inducible reporter, as detected with fluorescence intensity signals by Reverse transcription polymerase chain reaction (RT-PCR) and Capillary electrophoresis technology.Data from the assay component ATG_VDRE_CIS was analyzed into 1 assay endpoint. This assay endpoint, ATG_VDRE_CIS, was analyzed with bidirectional fitting relative to DMSO as the negative control and baseline of activity. Using a type of inducible reporter, measures of mRNA for gain or loss-of-signal activity can be used to understand the reporter gene at the transcription factor-level as they relate to the gene VDR. Furthermore, this assay endpoint can be referred to as a primary readout, because this assay has produced multiple assay endpoints where this one serves a reporter gene function. To generalize the intended target to other relatable targets, this assay endpoint is annotated to the nuclear receptor intended target family, where the subfamily is non-steroidal.
Human liver HepG2 cells are transiently transfected with multiple reporter transcription units (MRTUs) in 6-well plates using FuGene 6 reagent (Roche; 3 ml FuGene/1 mg DNA). The MRTU constructs are regulated by a cis-regulating element (promoter). […] A major difference between the CIS and TRANS system is that in CIS activities of endogenous TFs are measured, whereas the TRANS assay evaluates changes in activities of exogenous, chimeric NR-Gal4 proteins. […] At the end of 24 hour incubation, total RNA was isolated using TriZol reagent (Invitrogen). The isolated RNA is then reverse-transcribed using oligo(dT) primer and Mo-MLV reverse transcriptase (Invitrogen) with DNAse I (Ambion) treatment for 30 min. The one-tenth of the produced cDNA was amplified by PCR using Taq DNA polymerase (Invitrogen) and two reporter sequence-specific primers. The PCR products were fluorescently labeled by primer extension with 6-arboxyfluorescein (6-FAM) 5'-labeled reporter sequence-specific primer (2 min at 95 C, 20 s at 68 C and 10 min at 72 C) and these products were digested with 5U of HpaI (New England Biolabs) for 2h at 37 C. The fragments were purified using Qiaquick PCR columns (Qiagen), analyzed on an ABI 3130xL genetic analyzer (Applied Biosystems) with peak positions identified by using a set of X-rhodamine (ROX)-labeled MapMarker1000 molecular weight standards (BioVentures). The raw capillary electrophoresis data was processed using Attagraph software (Attagene).

Row | Structure (SMILES) | outcome | AC50
1 | Cc1ccc(C)c(C)c1 | inactive | –
2 | Cc1cccc([N+](=O)[O-])c1C | inactive | –
3 | CCc1c(C(=O)NN2CCCCC2)nn(-c2ccc(Cl)cc2Cl)c1-c1ccc(Br)cc1 | – | 1.38 µM (active)
4 | Cc1nc(C)nc(N2C[C@@H](C)N(c3ccnc([C@@H](C)O)n3)[C@@H](C)C2)n1 | inactive | –
5 | Nc1nc(N)c2nc(CNc3ccc(C(=O)N[C@@H](CCC(=O)O)C(=O)O)cc3)cnc2n1 | inactive | –
6 | CC(=O)OCCOCCOCCOC(C)=O | inactive | –
7 | COc1ccc(C)cc1N | inactive | –
8 | COc1cccc2c1C(=O)c1c(O)c3c(c(O)c1C2=O)C[C@@](O)(C(=O)CO)C[C@@H]3O[C@H]1C[C@H](N)[C@H](O)[C@H](C)O1 | – | 0.318 µM (active)
9 | CC1(C)CC(N=C=O)CC(C)(CN=C=O)C1 (stereo not given) | inactive | –
10 | CC(CO)OC(C)CO (stereo not given) (tested in a mixture with another compound) | inactive | –
11 | CN[C@H]1CC[C@@H](c2ccc(Cl)c(Cl)c2)c2ccc(S(N)(=O)=O)cc21 | inactive | –
12 | CN1CCCC1=O | inactive | –
13 | COC(=O)c1ccc(O)cc1 | inactive | –
14 | CNCc1cc(F)ccc1Oc1ccc(Cl)c(Cl)c1 | inactive | –
15 | CCOc1ccc2c(c1)C(C)=CC(C)(C)N2 | – | 38.2 µM (active)
16 | O=C(O)Cc1ccccc1Nc1c(Cl)cccc1Cl | – | 16.2 µM (active)
17 | Cc1ccccc1Cl | inactive | –
18 | CCNc1cccc(C)c1 | inactive | –
19 | Oc1ccc2c(c1)OC[C@@H](N1CCC(O)(c3ccc(F)cc3)CC1)[C@H]2O | – | 30.1 µM (active)
20 | C1CCC(SSC2CCCCC2)CC1 | inactive | –

Row | Structure (SMILES) | outcome | AC50
21 | CCCCCCOCCO | inactive | –
22 | CCOC(=O)CCC(=O)OCC | inactive | –
23 | NC(=O)Cn1c(=O)cc(CCN2CCN(c3nccc4sccc34)CC2)c2ccc(F)cc21 | inactive | –
24 | OC[C@@H](O)[C@@H](O)[C@H](O)[C@H](O)CO | inactive | –
25 | CCCCCC(=O)O | inactive | –
26 | CC(C)(C)c1cc(O)c(C(C)(C)C)cc1O | – | 32 µM (active)
27 | Cc1ccc(C)c(O)c1C | inactive | –
28 | CCOC(=O)C(C)(C)Oc1ccc(Cl)cc1 | inactive | –
29 | FC(F)(F)C(F)(F)C(F)(F)C(F)(F)C(F)(F)C(F)(F)CCI | inactive | –
30 | CCCCc1ccc2c(n1)[C@@H](c1ccc(OC)cc1C[C@H](C)C(=O)O)[C@H](C(=O)O)[C@H]2c1ccc2c(c1)OCO2 | inactive | –
31 | CC1=C(/C=C/C(C)=C/C=C/C(C)=C/CO)C(C)(C)CCC1 | – | 1.85 µM (active)
32 | COc1cc(/C=C/C(=O)CC(=O)/C=C/c2ccc(O)c(OC)c2)ccc1O | – | 33.4 µM (active)
33 | Cc1cc(NC(=O)C(=O)O)cc(C)c1Oc1ccc(O)c2c1CCC2 | inactive | –
34 | Cc1oc(-c2ccccc2)nc1CCOc1cccc2c1ccn2CCC(=O)O | inactive | –
35 | Cc1cc(=O)[nH]c(=S)[nH]1 | inactive | –
36 | C[Si]1(C)O[Si](C)(C)O[Si](C)(C)O[Si](C)(C)O1 | inactive | –
37 | CCCCC(CC)COC(=O)CC(C(=O)OCC(CC)CCCC)S(=O)(=O)O (stereo not given) | inactive | –
38 | O=C(O)CCCCC(=O)O | inactive | –
39 | Cc1cccc(C)c1O | inactive | –
40 | O=c1c(O)c(-c2ccc(O)c(O)c2)oc2cc(O)cc(O)c12 | inactive | –
